The source of these data is PubChem BioAssay (NCI).

The structures appear in SMILES notation. About 83,000 compounds went through this panel and 20% of them were active in at least one assay; those are over-represented in the sample as a whole.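 Assay: single dose, 48 h. Readout: percent growth (0 = no net growth; negative = cell death). Active: <10.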 Unmarked numbers belong to inactive results. Activity calls are given as the source filed them.

The assay has as its system OVCAR-8 ovarian. In words: NCI-60 one-dose screen, 48 h (100 = growth as untreated, 0 = no growth, -100 = all killed). Particulars: 10 µM. On the procedure:
Growth inhibition of the OVCAR-8 human tumor cell line is measured as a screen for anti-cancer activity. Cells are grown in 96 well plates and exposed to the test compound for 48 hours. Compounds are tested at a single concentration, which is 10^-5 M for most compounds. The reported endpoint is percent growth (GI% or GIPRCNT), where numbers from 0 - 100% represent growth inhibition, and numbers from -100% - 0 represent cell death. For example, a value of 40 represents 60% growth inhibition. A value of 0 means no net growth occurred over the course of the experiment. A value of -40 indicates 40% of cells at the beginning of the experiment died by the end of the experiment. A value of -100 means all cells are dead at the end of the experiment.
NCI-60 Human Tumor Cell Lines Screen was performed using the standard one-dose NCI protocol, which is described in more detail at https://dtp.cancer.gov/discovery_development/nci-60/default.htm.
Compounds with GIPRCNT values below 10 were considered active. Activity score was based on GIPRCNT using the following formula: […]
Score is 0 for GIPRCNT values of 100 or above, 50 for GIPRCNT values of 0, and 100 for GIPRCNT values of -100.
In the case of `O=C(c1ccc(O)cc1)C1[C@H](c2ccccc2Br)[C@@H](c2ccccc2)NC12C(=O)Nc1ccc(Cl)cc12` (stereo not given in full), the growth was 4.97% (active).
As for `COc1cccc2nc(Nc3cccc(NC(=O)c4ccc(CN5CCCN(C)CC5)c(C(F)(F)F)c4)c3)ccc12`, the growth is -69.3% (active).
As to `CC(C)(C)Nc1nc2cc(Cl)c(Cl)cc2nc1S(C)(=O)=O`, the growth is 41.3%.
To `Nc1nc(-c2ccccc2)cs1` belongs 37.7%; to `COc1ccc2[nH]c(O)c(N=NC(=O)COc3ccc(NC(=O)Nc4ccc(Cl)cc4)cc3)c2c1`, -28.6% (active); to `CCN(CC)CCOc1ccc(C(=C(C)c2ccccc2)c2ccc(OCCN(CC)CC)cc2)cc1`, 25.2%.
Regarding `Cc1ccc(C(C)C)cc1NC(=O)c1ccccc1O`, the growth is 59.1%.
With `CCOP(=O)(OCC)O[C@H]1CC[C@]2(C)[C@H]3CC[C@@H]4[C@@H]([C@](C)(O)CCC=C(C)C)CC[C@@]4(C)[C@]3(C)CC[C@H]2C1(C)C`, the growth is 32.9%.
With `CN1CCN(c2ccc(Nc3nc(NCCCNC(=O)c4ccc(Cl)cc4)c4sccc4n3)cc2)CC1` the figure was 67.9%; with `COc1ccc(NC(=O)Cn2c(/C=C/c3ccc(N(C)C)cc3)nc3ccccc3c2=O)cc1`, 21%; with `COC(=O)C[C@](O)(CCCC(C)(C)O)C(=O)O[C@H]1C(OC)=C[C@@]23CCC(=O)N2CCc2cc4c(cc2[C@@H]13)OCO4`, 107%.
As to `COc1cc(/C=C/C(=O)c2cc(OC)c(OC)c(OC)c2)ccc1Oc1nc(Nc2ccc(F)cc2)nc(N(C)C)n1`, the growth is -59.6% (active).
As to `O=C(CN1CCN(c2ncnc3c2cnn3-c2ccccc2)CC1)Nc1nncs1`, the growth is -21.4% (active).
For the compound `CC1=C2C(=C[C@@](C)(COCOCCCl)[C@@H]2O)C(=O)[C@](C)(O)C12CC2`, the growth is -38.4% (active).
Regarding `Cc1ccc(-c2cc(-c3cc4ccccc4nc3Cl)[nH]c(=S)n2)cc1`, the growth is 68.2%.
With `Nc1nc(Nc2ccc(Cl)cc2)n(Cc2cccc(Br)c2)n1` the figure was 2.52% (active); with `Cn1cc(/C=N/Nc2cccc(Cl)n2)c2ccccc21`, 80.3%; with `CN1CCN(Cc2ccc(NC(=O)c3cncc(C#Cc4cnc5ccc(N[C@H]6CCOC6)nn45)c3)cc2C(F)(F)F)CC1`, -94.4% (active).
Consider `COc1ccc(Nc2nc(N)n(Cc3cccc(Br)c3)n2)cc1`, for which the growth was 26.2%.
Turning to `Cc1cc(C(F)(F)F)ccc1C(=O)Nc1sc2c(c1C#N)CCC(=O)C2`, the growth is -9.16% (active).
For `O=c1[nH]c2ccccc2cc1CSc1ccc(Nc2nccc(-c3ccc(C(F)(F)F)cc3)n2)cc1`, the growth is -25.9% (active).
For `COc1ccc(-c2nc(-c3ccccc3)c(-c3ccccc3)n2-c2ccc(S(=O)(=O)Nc3ncccn3)cc2)cc1OC`, the growth was 90.2%.
Take `Cc1noc2c(Cc3ccccc3)nn(CC(=O)N/N=C/c3ccc(F)cc3)c(=O)c12`: the growth was 33.1%.
Consider `COc1ccccc1[C@H]1C(C(=O)c2ccc(Cl)cc2)C2(N[C@@H]1c1ccccc1)C(=O)Nc1ccccc12` (stereo not given in full), for which the growth was 4.63% (active).
With `Brc1ccc(/C=C/c2n(Cc3ccc4ccccc4c3)c3ccccc3[n+]2Cc2ccc3ccccc3c2)cc1`, the growth was -64% (active).
As for `O=c1[nH]c2ccccc2cc1CSc1ccc(Nc2nccc(-c3ccc4c(c3)OCO4)n2)cc1`, the growth is 75%.
As to `O=C(NO)c1ccc(CNC(=O)[C@H]2Cc3c([nH]c4ccccc34)[C@H](c3ccccc3)N2)cc1`, the growth was 24.7%.
On to `Brc1ccc(N/N=C/c2c[nH]c3ccccc23)nc1`, for which the growth was 44.3%.
As to `COc1ccc(-c2cc(C(=O)N=Nc3c(O)[nH]c4ccccc34)c3ccccc3n2)cc1`, the growth was -28.6% (active).
As for `CCCn1c(=O)c2[nH]c(-c3ccc(OCc4nc5ccc(F)cc5[nH]4)cc3)nc2n(CCC)c1=O`, the growth was -41.3% (active).
Turning to `O=C1Nc2ccc(Cl)cc2/C1=C/c1cccc(OCc2ccccn2)c1`, the growth is -42.6% (active).
As to `N#Cc1ccc(-c2nn(-c3ccc(C(=O)O)cc3)cc2CNc2ccc(Cl)cc2)cc1`, the growth is 74.4%.
In the case of `Cc1cc(=O)oc2cc(OCCCCOc3ccc(/C=C/C(=O)Nc4ccc(F)c(Cl)c4)cc3)ccc12`, the growth was 85.2%.
For `O=C1CCC(N2Cc3cc(CC(=O)Nc4ccc(N5CCCCC5)cc4)ccc3C2=O)C(=O)N1` (stereo not given), the growth is 20.9%.
In the case of `Cc1cc(=O)oc2cc(OCCCCOc3ccc(/C=C/C(=O)Nc4cccc(Cl)c4)cc3)ccc12`, the growth is 49.7%.
With `O=C(Nc1cccc(C(F)(F)F)c1)c1cncc(C#Cc2cnc3ccc(N4CCOCC4)nn23)c1` the figure was 3.84% (active); with `CN1CCN(Cc2ccc(NC(=O)c3cncc(C#Cc4cnc5ccc(N[C@@H]6CCOC6)nn45)c3)cc2C(F)(F)F)CC1`, -96.2% (active); with `COc1cc(C2CC(c3ccccc3)=Nc3c(N)nc(N)nc3N2)ccc1Oc1nc(Nc2ccc(F)cc2)nc(N(C)C)n1` (stereo not given), 40.4%.
To `CC(=O)c1cc(C(=O)N2c3ccccc3Sc3ccccc32)n2ccc(C)cc12` belongs 45.9%; to `N#Cc1ccc(-c2nn(-c3ccc(C(=O)O)cc3)cc2CNc2cc(Cl)cc(Cl)c2)cc1`, 47.6%.
